High-throughput results deposited in PubChem by several laboratories.
Sampled rows, rich in hits. Any-hit rate of the full collection: about 1.5%.
cardiac RTF act: cardiac RTF calcium sensitization | hit rate 0.24% among 340,000 | P19429+P45379 | IANBD-labeled TnC RTF fluorescence at EC20 calcium; 0% EC20 calcium, 100% full calcium | activation, % at 7.2 µM | AID 493008;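 active = activation above the mean over all tested compounds plus 3 SD, cut at about 30% in these data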;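 note: rise in fluorescence read as greater calcium sensitivity of cardiac thin filaments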
IDE cell activ: activators of human insulin-degrading enzyme in cells. HEK cells, FAbeta-B cleavage, fluorescence polarization; 0% vehicle, 100% cell-free pure enzyme wells. activation, % at 5.96 µM. hit rate 0.073% among 340,000;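 active = activation above the mean of all tested compounds plus 3 SD, set per screening campaign, cut at about 17% in these data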
Target sequence (P14735 whole entry, looked up): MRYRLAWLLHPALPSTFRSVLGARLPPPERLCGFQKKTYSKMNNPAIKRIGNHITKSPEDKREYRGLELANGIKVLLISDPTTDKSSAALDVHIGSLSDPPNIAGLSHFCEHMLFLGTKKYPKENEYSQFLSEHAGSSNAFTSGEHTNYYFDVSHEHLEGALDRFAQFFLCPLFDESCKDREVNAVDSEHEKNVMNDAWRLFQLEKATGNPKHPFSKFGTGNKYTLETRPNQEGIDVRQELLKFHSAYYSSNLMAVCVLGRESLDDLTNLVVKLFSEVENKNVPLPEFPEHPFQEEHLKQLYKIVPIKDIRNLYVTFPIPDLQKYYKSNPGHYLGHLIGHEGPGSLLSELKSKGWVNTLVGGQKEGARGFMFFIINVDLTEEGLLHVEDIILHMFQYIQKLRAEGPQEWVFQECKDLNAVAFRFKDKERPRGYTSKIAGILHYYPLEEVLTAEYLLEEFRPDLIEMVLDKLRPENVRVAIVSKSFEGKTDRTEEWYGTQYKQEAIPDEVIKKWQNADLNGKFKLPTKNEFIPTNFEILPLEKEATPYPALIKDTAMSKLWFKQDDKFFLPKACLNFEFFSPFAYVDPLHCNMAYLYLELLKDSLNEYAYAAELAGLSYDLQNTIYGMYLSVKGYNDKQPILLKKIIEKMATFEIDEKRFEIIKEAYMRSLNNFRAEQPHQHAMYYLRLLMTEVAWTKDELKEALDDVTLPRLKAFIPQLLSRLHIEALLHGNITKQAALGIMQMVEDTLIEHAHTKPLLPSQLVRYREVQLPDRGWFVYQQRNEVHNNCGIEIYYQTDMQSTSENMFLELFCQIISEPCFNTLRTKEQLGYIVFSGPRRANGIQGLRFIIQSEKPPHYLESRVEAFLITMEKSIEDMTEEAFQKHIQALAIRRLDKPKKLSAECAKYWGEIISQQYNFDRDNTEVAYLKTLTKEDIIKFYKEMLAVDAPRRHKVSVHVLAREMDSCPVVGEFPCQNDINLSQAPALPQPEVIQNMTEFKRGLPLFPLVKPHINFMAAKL
CRFR2-BP antag: blocks CRF-induced signaling of the CRF-BP/CRF-R2 complex; HEK293 CRF-R2/CRF-BP, CRF-induced calcium fluorescence; inhibition, % at 11.8 µM; hit rate 0.59% among 350,000;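 active = inhibition of the ligand-induced calcium signal above about 50% at the single tested concentration, limit read from the data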
CRFBP-R2 agonist: CRF-BP/CRF-R2 complex agonism; AID 588473; hit rate 0.46% among 350,000; activation, % at 13.2 µM; HEK293 CRF-R2/CRF-BP, calcium dye fluorescence (FLIPR); percent of saturating CRF peptide response;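 active = activation of at least 50%, plus an integration ratio under a set limit after plate pattern correction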;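 note: plate controls were neutral control wells without compound for no effect and CRF at EC100 for full effect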
RTF Ca sens inh: cardiac RTF calcium desensitization | P19429+P45379 | IANBD-labeled cardiac RTF, Ca2+ fluorescence | inhibition, % at 7.15 µM | hit rate 0.12% among 340,000;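 active = inhibition above the mean inhibition of all tested compounds plus 3 SD, cut at about 17% in these data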;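 note: assay run at fixed EC70 calcium of 1.6 mM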
IDE inh: cellular human IDE inhibition | HEK cells, FAbetaB cleavage, fluorescence polarization | inhibition, % at 5.59 µM | hit rate 0.41% among 320,000 | AID 434962;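 active = percent inhibition above the average of all tested compounds plus 3 SD, set per screening campaign, cut at about 16% in these data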;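 note: IDE supplied by intact live HEK cells; FP after avidin binding of uncleaved biotin substrate so inhibition keeps polarization high; 0% = DMSO wells and 100% = 60 µM reference IDE inhibitor Ii1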
Numbers without * were called inactive; . = no result shown.

SMILES	cardiac RTF act	IDE cell activ	CRFR2-BP antag	CRFBP-R2 agonist	RTF Ca sens inh	IDE inh
COc1cc(OC)c(C(=O)Nc2ccc(C(=O)c3ccccc3)cc2)cc1OC	1	1	-5	-1	-1	0
COc1ccc(-n2c(O)c(/C=N/NS(=O)(=O)c3ccc(C)c([N+](=O)[O-])c3)c3ccccc3c2=O)cc1OC	128*	-15	-39	12	-64	1
O=C(O)c1ccc(N/N=C/c2ccc(-c3cccc(Cl)c3)o2)cc1	-1	1	17	-1	-12	6
CCc1ccc([C@@H]2CC=C(C(=O)O)[C@H](c3ccc(C(C)(C)C)cc3)N2S(=O)(=O)c2ccc(C)cc2)cc1	-6	1	50*	4	1	-3
CCN(CC(=O)NCc1ccc(F)cc1)C(=O)c1ccc(COc2ccccc2)cc1	-1	-3	9	0	-13	-3
CCOC(=O)c1c(-c2ccccc2)csc1NC(=O)/C(C#N)=C/c1ccc(OC)c(OC)c1	-8	7	-42	3	9	0
CCOC(=O)/C(=N\Nc1ccccc1[N+](=O)[O-])c1csc(N)n1	-2	5	10	0	-3	0
Nc1ccccc1Oc1c(F)c(F)c(Oc2ccccc2N)c(F)c1F	-4	6	67*	-3	-9	-3
N#Cc1ccccc1Sc1ccccc1N	-2	0	57*	-7	-2	0
Cc1c(C)c2c(OCC(=O)NCc3ccncc3)cc3c(c2oc1=O)CCC(C)(C)O3	2	-10	14	-1	3	9
Cc1c(-c2ncn[nH]2)sc(C#N)c1-c1ccccc1	4	0	59*	0	-1	3
COc1cccc(C(=O)N2CCN(C(=O)C3COc4ccccc4O3)CC2)c1 (centres undefined)	-1	-8	5	0	-4	6
O=C(Nc1nnc(-c2ccc(F)cc2)o1)c1cccc([N+](=O)[O-])c1	-5	1	6	38	-12	1
COc1ccc(-c2cccc(NS(=O)(=O)c3cccc([N+](=O)[O-])c3)c2)nn1	-6	1	58*	7	-1	1
O=C(Nc1cccc(S(=O)(=O)N2CCCCC2)c1)c1ccc(S(=O)(=O)C(F)F)cc1	0	5	54*	2	-4	2
CCn1nc(C)c(NC(=O)c2ccc(Cl)cc2)c1C	-1	4	-11	0	-3	-3
CCOc1ccc(NS(=O)(=O)c2ccc(NC(=S)NC(=O)CC(C)C)cc2)cc1	-5	2	-55	19	-1	0
Cc1cc(C)c(OCC(=O)Nc2ccccc2N2CCCCC2)c(C)c1	-10	-1	-3	2	1	-1
CC(C)OC(=O)c1sc2nc(-c3ccccc3)ccc2c1N	-3	1	-48	0	2	2
COc1ccc(CNC(=O)CN(C(=O)CCC(=O)Nc2nccs2)c2ccc3c(c2)OCO3)cc1	-6	-1	-1	-2	5	1
O=C(Nc1ccccc1OC(F)F)c1cccc(S(=O)(=O)N2CCCC2)c1	-4	3	6	-1	3	-1
COc1ccc(CNC(=O)CN2CCN(S(=O)(=O)c3cc(Br)ccc3Br)CC2)cc1OC	-1	1	60*	-1	-7	.
CC1(C)CCC[C@]2(C)[C@H]3Cc4cc(O)ccc4O[C@]3(C)CC[C@@H]12	-29	4	-17	4	-11	-4
COc1cccc(/C=N/N2C(=O)CSC2=S)c1O	-3	-4	12	0	-3	5
COc1ccc(C(=O)O/N=C(\N)Cc2ccc(Cl)c(Cl)c2)cc1OC	-9	4	110*	1	5	0
SMILES	cardiac RTF act	IDE cell activ	CRFR2-BP antag	CRFBP-R2 agonist	RTF Ca sens inh	IDE inh
COc1ccccc1NC(=O)CN1C(=O)CCS(=O)(=O)c2ccccc21	1	-3	84*	-3	-8	6
O=C1c2ccccc2-c2cccc(NS(=O)(=O)c3ccc(C(F)(F)F)cc3)c21	2	-21	-63	97*	-12	8
CCOc1ccc(S(=O)(=O)n2nc(C)cc2C)cc1	5	6	-22	1	-18	5
CC1=C([N+](=O)[O-])C(c2ccccc2)NC(=O)N1 (centres undefined)	5	3	4	0	1	4
CC(C)(C)c1ccc(/C=C2\Oc3cc(O)ccc3C2=O)cc1	9	-2	-13	16	-21	13
CC1C/C(=N\NC(=O)c2ccc([N+](=O)[O-])cc2)CC(C)(C)C1 (centres undefined)	-3	7	72*	5	-7	-3
COc1ccc(N(C)S(=O)(=O)c2ccc3c(c2)oc(=O)n3C)cc1	-1	4	20	0	2	5
CCCCCC(=O)Nc1cc(S(=O)(=O)O)cc2cc(S(=O)(=O)O)cc(O)c12	-49	3	-1	-1	67*	.
O=C(Nc1ccc(C(=O)NCCCN2CCN(c3ccc(F)cc3)CC2)cc1)C1=CSCCO1	-7	6	-35	62*	5	-3
COc1ccc(O)c(C(=O)c2cnc3c(c2)c(=O)[nH]c(=O)n3C)c1	3	-2	2	-6	-11	4
CCOc1ccc(NS(=O)(=O)c2ccc(C(=O)NCC(c3cccs3)N3CCOCC3)cc2)cc1 (centres undefined)	-7	4	-33	61*	-10	5
CC1=C(C#N)C(=O)NC(C)(C)C1	6	0	54*	17	-24	1
Cc1cc2oc(=O)cc(-c3ccccc3)c2c(C)c1-c1ccc(O)cc1	-3	0	50*	0	1	.
Cc1c(-c2ccc(O)cc2)nc2nc(-c3ccccc3)c(-c3ccccc3)nn12	.	.	.	.	.	92*
COc1ccccc1NC(=O)/C(C#N)=C/c1cc([N+](=O)[O-])ccc1N1CCCC1	7	2	-43	92*	-3	-8
CCN(CC(=O)Nc1ccccc1C(F)(F)F)C(=O)c1ccc(-n2nc(C)c(CCC(=O)OC)c2C)cc1	62*	-18	-3	1	-74	.
CNC(=O)c1sc(N2N=C3/C(=C/c4ccccc4)CCCC3C2c2ccccc2)nc1C (centres undefined)	3	-3	-56	64*	-2	7
CCCC(=O)Nc1c(C(=O)OCC)[nH]c2ccccc12	-1	5	4	2	-6	1
CSc1ccccc1NC(=O)c1cc(CC(C)C)on1	13	1	63*	0	0	2
COC(=O)c1ccc2c(c1)C(C)(C)C(/C=C/c1ccccc1O)=[N+]2C	17	-19	-122	53*	-10	13
Nc1c(C(=O)C2CC2)sc2nc(-c3ccccc3)cc(C(F)(F)F)c12	19	2	-350	238*	-25	2
O=C(Nc1nnc(-c2ccc(F)cc2)o1)c1cc(Cl)sc1Cl	-3	-1	16	91*	4	-4
